Measurements: PubChem BioAssay

Test: RPMI8226 myeloma cell viability, profiling panel, resazurin fluorescence, basal, 24 h, PK04 Diversity Set (AID 1180);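 further: RPMI8826 multiple myeloma cell line at 5000 cells per well; test concentration not given here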
Settings: higher = more signal

**Q.** With `COC(=O)[C@]1(Cc2ccccc2CN=[N+]=[N-])N=C(c2ccc(OCCCO)cc2)O[C@@H]1c1ccccc1N=[N+]=[N-]` as the compound, how does the z-score read?
**A.** -6.89

**Q.** Which z-score does the source give for `O=C1O[C@H](c2ccccc2)[C@H](c2ccccc2)N2[C@H]1[C@@H](C(=O)O)[C@]1(C(=O)Nc3ccc(C#CC4(O)CCCCCC4)cc31)[C@H]2c1ccccc1OCCO` here?
**A.** 0.305

**Q.** For `COCCOC(=O)N1C(=O)[C@@]2(c3ccccc31)[C@H](C(=O)Nc1nc3ccccc3s1)[C@H]1C(=O)O[C@H](c3ccccc3)[C@H](c3ccccc3)N1[C@@H]2c1ccccc1OCCO`, which z-score is on record?
**A.** -0.236

**Q.** With `[N-]=[N+]=Nc1ccccc1C[C@]1(C(N)=O)COC(c2ccc(OCCCO)cc2)=N1` as the compound, how does the z-score read?
**A.** 0.177

**Q.** With `CCOC(=O)C1=CCC(c2cccn2C(=O)OC(C)(C)C)N(S(=O)(=O)c2ccc(C)cc2)C1` (stereo unspecified) as the compound, how does the z-score read?
**A.** -0.538

**Q.** For `O=C1C2C=CC(C(O)C(c3ccccc3)c3ccccc3)N(Nc3ccccc3F)C2C(=O)N1c1ccccc1` (stereo unspecified), which z-score is on record?
**A.** -1.32

**Q.** With `COc1cc(Cc2cc3c(c(-c4ccccc4)n2)[Si](C(C)C)(C(C)C)OC3)cc(OC)c1OC` as the compound, how does the z-score read?
**A.** 0.542

**Q.** With `CC1(C)OB(/C=C\CC(OC(=O)c2ccncc2)c2ccccc2)OC1(C)C` (stereo unspecified) as the compound, how does the z-score read?
**A.** 0.143

**Q.** For `COC(=O)[C@@]1(Cc2ccc(F)cc2)[C@H]2c3cc(C(=O)N(C)C)n(Cc4ccc(C(F)(F)F)nc4)c3C[C@H]2CN1C(=O)c1ccccc1`, which z-score is on record?
**A.** -0.912

**Q.** Which z-score does the source give for `Cc1ccc(S[C@]2(C(=O)NC(C)C)CC(=O)N(Cc3ccccc3)[C@@H]2c2ccc(CO)cc2)cc1` here?
**A.** 1

**Q.** For `CN1C(=O)C2C=CC(C(O)c3ccc([N+](=O)[O-])cc3)N(Nc3ccccc3)C2C1=O` (stereo unspecified), which z-score is on record?
**A.** -1.44
